Bioassay records from PubChem.
Only some compounds are listed: those with a hit (about 0.5% of all), similar ones and a draw of the others.
AddAB inh – less growth of phage-infected E. coli with AddAB; inhibition, % at 11.9 µM; E. coli expressing H. pylori AddAB, absorbance growth; 330,000 tested, 0.29% active; in the data active means inhibition above about 12%
E coli growth-1 – blocks Escherichia coli growth; OD600, 23 h; stronger effect = lower value; OD600 absorbance (concentration not given with the values); 330,000 tested, 0.21% active; AID 1053175;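 active means OD600 absorbance below the run mean of sample wells minus 3.6 SD, in any replicate, cut at about 0.56 in these data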
phage Ecoli inh – E. coli growth loss with phage present; growth absorbance; AID 651602; 360,000 tested, 0.26% active; inhibition, % at 11.9 µM; in the data active means inhibition above about 11%
E coli growth-2 – reduces bacterial viability in AddAB counter-screen. E. coli V3065 growth, OD600 absorbance, 18 h. 330,000 tested, 0.27% active. inhibition, % at 11.9 µM. AID 449728;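 active means inhibition above the campaign's mean inhibition across all tested compounds plus 3 SD, cut at about 9.9% in these data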;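 further: uninfected addAB+ strain grown without phage in ampicillin broth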
Tat transport – inhibitors of E. coli Tat protein transport. 340,000 tested, 0.036% active. E. coli MC4100 TorA-mCherry Tat export, fluorescence. inhibition, % at 10 µM;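 active means mean replicate inhibition at least 50% and at least half of replicates individually reaching 50%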;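 further: exported cargo escapes ClpAP degradation while cytoplasmic cargo is degraded and loses fluorescence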
AddAB confirm – confirmation screen: growth loss of phage-infected E. coli expressing H. pylori AddAB; shares compounds with AddAB inh; E. coli V3065 expressing H. pylori AddAB, T4 phage, OD; T4 phage with gene 2 nonsense mutations; inhibition, % at 11.9 µM; 880 tested, 64% active;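 active means mean inhibition above a set limit taken from the earlier primary screen, cut at about 13% in these data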;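 further: higher means less bacterial growth since AddAB block lets phage replicate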
RecBCD counter – counter-screen: growth loss of RecBCD+ E. coli with mutant T4 phage; shares compounds with AddAB inh; E. coli V66 + mutant T4 phage, OD growth; inhibition, % at 11.9 µM; 880 tested, 73% active; AID 488955;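 active means mean inhibition above the mean of solvent-only control wells plus 3 SD, cut at about 4% in these data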;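 further: optical density read after an 18 h incubation at 37 °C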
bact viab count – counter-screen: bacterial growth inhibition. shares compounds with AddAB inh. bacterial viability, absorbance (AddAB counterscreen). inhibition, % at 11.9 µM. 880 tested, 35% active; in the data active means inhibition above about 25%
Each line names hits and unclear results; the compound was inactive in the other large screens (follow-up assays come after a bar, where shown).

COc1ccc(C)c2sc(=NC(=O)c3ccc(C(C)=O)cc3)n(C)c12	none
NC(=S)N/N=C/c1ccccc1O	none (no result: E coli growth-1)
CC1(C)C2CC[C@]1(C)C(=O)N(CCCCN1CCN(c3ccccn3)CC1)C2=O	none
c1ccc(-c2sc3ccccc3c2-c2ccc(OCCN3CCCCC3)cc2)cc1	none
CCCC(=O)NC(Nc1ccc(S(=O)(=O)Nc2cc(C)on2)cc1)(C(F)(F)F)C(F)(F)F	AddAB inh 15.5 | AddAB confirm inactive | RecBCD counter inactive | bact viab count inactive
CN(C)c1ccc(Nc2nc(N)c3ccccc3n2)cc1	none (no result: E coli growth-1)
NNC(=S)NCc1cccnc1	none
NC(=O)NN=Cc1ccc(-c2ccc([N+](=O)[O-])cc2)o1	none (no result: AddAB inh, phage Ecoli inh, E coli growth-2, Tat transport)
CCn1cc(C(=O)O)c(=O)c2cnc(N3CCN(C(=S)Nc4ccccc4C(F)(F)F)CC3)nc21	AddAB inh 98.0, E coli growth-2 94.5 | AddAB confirm 48.7 | RecBCD counter inactive | bact viab count inactive
CCCCCCCC(=O)N1CCN(c2cc3c(cc2F)c(=O)c(C(=O)O)cn3CC)CC1	E coli growth-1 0.097 (no result: AddAB inh, E coli growth-2)
CC(=NNC(=S)N1CCCCC1)c1ccccn1	none (no result: AddAB inh, E coli growth-1, E coli growth-2, Tat transport)
COc1ccc(CC(=O)NCC2CCCCC2)cc1OC	none
COc1ccc(/C=N/N2CCOCC2)cc1O	none (no result: E coli growth-1)
COCCCN1C(=O)C(CC(=O)NCc2cccc3ccccc23)CC(C(=O)N(C)C)=C1C (stereo not drawn)	none (no result: AddAB inh, E coli growth-1, E coli growth-2, Tat transport)
Nc1ncnc(SCc2c(F)cccc2Cl)n1	none
O=C(CCN1C(=O)/C(=C\c2ccccc2)SC1=S)NNC(=O)c1ccccc1O	AddAB inh 15.6 | AddAB confirm inactive | RecBCD counter 5.0 | bact viab count inactive
O=C(CCCN1C(=O)S/C(=C\c2ccccc2)C1=O)NNC(=O)c1ccccc1O	none (no result: E coli growth-1)
CCn1cc(C(=O)O)c(=O)c2cc3c(cc21)OCO3	AddAB inh 97.0, E coli growth-2 96.5 (no result: E coli growth-1, phage Ecoli inh, Tat transport)
Cc1ccc(NC2CCCN(C(=O)c3ccnc(Cl)c3)C2)cc1C (stereo not drawn)	none
O=C(NC(=S)NNC(=O)c1ccccc1O)c1ccc([N+](=O)[O-])cc1	E coli growth-2 16 (no result: E coli growth-1)
Nc1nc(SCC(=O)Nc2ncc(C(F)(F)F)cc2Cl)n[nH]1	E coli growth-2 11.8
Cc1cnccc1CN(C)C(=O)C1CCC(=O)N(Cc2ccccc2F)C1 (stereo not drawn)	none
COc1ccc([N+](=O)[O-])cc1NC(=O)C(C)OC(=O)C1CCC1 (stereo not drawn)	AddAB inh 97.8, E coli growth-2 94.7 | AddAB confirm inactive | RecBCD counter inactive | bact viab count inactive
C=CCn1c(Cc2ccc(OCC)cc2)nnc1SCC(N)=O	none
COc1ccccc1NC(=O)CN(Cc1ccco1)C(=O)c1cc2ccccc2o1	E coli growth-1 0.54 (no result: phage Ecoli inh)
Cc1ccc(C(=O)N2CC=C(c3ccccc3)CC2)o1	none
OCCNc1nc(Nc2ccc(Br)cc2)nc2ccccc12	E coli growth-1 0.4 (no result: Tat transport)
O=C(Cn1cc(C(=O)c2ccco2)c2ccccc21)Nc1ccccc1	AddAB inh 16.9, E coli growth-2 16.0 | AddAB confirm inactive | RecBCD counter 11.3 | bact viab count inactive
COc1ccc(NC(=O)CC2Oc3ccccc3NC2=O)c(OC)c1 (stereo not drawn)	none
O=C(CSc1ncccn1)NC(=O)Nc1ccc2c(c1)OCCO2	AddAB inh 12.4 | AddAB confirm inactive | RecBCD counter 6.4 | bact viab count inactive
CCOC(=O)CN=C1CC(C)(C)CC2=C1Sc1ncnc(N(C)C)c1N2	AddAB inh 19.8, E coli growth-2 43.3 (no result: phage Ecoli inh) | AddAB confirm inactive | RecBCD counter inactive | bact viab count inactive
COc1ccc(-c2oc3ccccc3c(=O)c2OCC(=O)O)cc1	none
OC(c1ccc(F)c(F)c1)c1nc(-c2cccs2)cs1 (stereo not drawn)	none (no result: AddAB inh, E coli growth-1, E coli growth-2, Tat transport)
C[n+]1ccccc1/C=C1\Sc2ccccc2N1CCO	none
Cc1nc(N)c(Cc2ccc(Cl)cc2Cl)c(N)n1	E coli growth-1 0.48
CC(=O)c1c(C)n([O-])c2ccc(C)cc2[n+]1=O	AddAB inh 23.2, E coli growth-1 0.43, E coli growth-2 24.1 | AddAB confirm 68.3 | RecBCD counter 8.3 | bact viab count 53.2
O=C(Nc1cccc(NC(=O)c2ccc([N+](=O)[O-])o2)c1)c1ccco1	AddAB inh 24.1, E coli growth-1 0.46, E coli growth-2 17.2 | AddAB confirm 98.6 | RecBCD counter 10.0 | bact viab count 30.2
CCOc1ccc(N(CC(=O)Nc2ccc(F)c(F)c2)S(=O)(=O)c2c(C)noc2C)cc1	none
C=C1C(O)C2O[C@]3(CCC(C=CC(C)C4CC(C)=CC5(OC(C[C@@](C)(O)CO)CCC5O)O4)O3)CCC2OC1C(O)CC(C)C1OC2(CCCCO2)CCC1C (stereo partly drawn)	none (no result: AddAB inh, phage Ecoli inh, E coli growth-2, Tat transport)
O=C(N/N=C/C=C/c1ccccc1)NC1CCCCC1	AddAB inh 36.6, E coli growth-2 17.7 (no result: E coli growth-1) | AddAB confirm inactive | RecBCD counter inactive | bact viab count inactive
Cc1cc(/C=N/n2c(COc3ccccc3)nc3ccccc3c2=O)c(O)c([N+](=O)[O-])c1	AddAB inh 14.7, E coli growth-2 13.1 (no result: E coli growth-1) | AddAB confirm inactive | RecBCD counter 14.2 | bact viab count inactive
COc1cc(/C=C/C(=O)O)ccc1O	none
Cc1cc(C)nc(N=C(N)Nc2ccc(-c3ccccc3)cc2)n1	E coli growth-1 0.53 (no result: AddAB inh, phage Ecoli inh, E coli growth-2, Tat transport)
COc1ccc(-c2nc3ccccn3c2C=O)cc1	none
CCn1cc(C(=O)N[C@@H](C)C(=O)OC)c(=O)c2cc3c(cc21)OCO3	E coli growth-1 0.0835
COc1ccccc1-c1csc(NC(=O)c2cc(-c3cccs3)nc3ccccc23)n1	none
Cc1cc(C(=O)N/N=C/c2ccc([N+](=O)[O-])o2)c(C)o1	AddAB inh 12.7 (no result: E coli growth-1) | AddAB confirm 97.8 | RecBCD counter 7.9 | bact viab count inactive
